Results taken from PubChem BioAssay AID434959 (Broad Institute, 2010).
Hit rate of the full screen: of about 30,000 compounds, about 110 (0.37%) were called active.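 The calls were made as follows: active = delta delta Cp rounded down to an integer at or above 3, about 3 SD of DMSO wells; inactive = the rest.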 The list comes from a sample in which actives are over-represented; it also holds similar structures and randomly drawn compounds.

Assay: YB-1 transcript reduction by qRT-PCR – cell-based, fluorescence, primary screen (AID 434959);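 also: higher means less YB-1 transcript or more CDIP transcript relative to DMSO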
Conditions: U2OS, qRT-PCR YB-1 vs CDIP delta delta Cp, 16 h; active compounds read high; zero = DMSO, each unit about twofold

Delta Cp (YB-1 minus CDIP), active:
Cc1ccc(-n2c(C)nc3sc4c(c3c2=O)CCC4)cc1 5.31

Delta Cp (YB-1 minus CDIP), inactive:
C[C@H]1CN([C@@H](C)CO)C(=O)CCCn2cc(nn2)CO[C@@H]1CN(C)S(=O)(=O)c1ccc(-n2cccn2)cc1 -0.848
COC(=O)CCCCCCC(=O)N/N=C/c1ccc(C(=O)O)cc1 -0.219
Cc1noc(C)c1S(=O)(=O)Nc1ccc2c(c1)CC(=O)N([C@@H](C)CO)C[C@H](C)[C@H](CN(C)C(=O)Nc1cccc3ccccc13)O2 -0.29
C[C@@H]1CN([C@H](C)CO)C(=O)c2cccc(NS(=O)(=O)c3ccc(F)cc3)c2O[C@@H]1CN(C)C(=O)Nc1ccc(C(F)(F)F)cc1 -0.00681
C=C1C2=CC(=O)O[C@@H](c3ccoc3)[C@]2(C)CCC1[C@@]1(C)C=CC(=O)C(C)(C)[C@@H]1CC(=O)OC (stereo partly specified) 0.366
C[C@H](CO)N1C[C@H](C)[C@H](CN(C)Cc2ccc(-c3ccccc3)cc2)Oc2ccc(NC(=O)Nc3ccc(F)cc3)cc2CC1=O -0.469
CC(=O)N1[C@@H](c2ccc(C)cc2)SC(C)(C)[C@@H]1C(=O)O -0.179
COc1ccc(NC(=O)Nc2cccc3c2O[C@H](CN(C)Cc2ccncc2)[C@@H](C)CN([C@@H](C)CO)C3=O)cc1 -0.239
C[C@H](CO)N1C[C@H](C)[C@@H](CN(C)Cc2ccc(Oc3ccccc3)cc2)OCc2cn(nn2)CCCC1=O -0.14
CCCN(C)C[C@@H]1OCCCC[C@@H](C)Oc2ccc(NC(=O)CCCN(C)C)cc2C(=O)N([C@H](C)CO)C[C@@H]1C -0.0474
CC(C)(C)C(=O)CSc1nc2ccccc2c(=O)n1CC1CC1 -0.316
C[C@H]1CN([C@@H](C)CO)C(=O)CCCn2cc(nn2)CO[C@H]1CN(C)C(=O)Nc1ccc(F)cc1 -0.241
O=C(/C=C/c1ccccc1)c1ccc(O[C@@H]2O[C@H](CO)[C@@H](O)[C@H](O)[C@H]2O)cc1O 0.0338
CC1(C)CC[C@]2(C(=O)O)CC[C@]3(C)C(=CCC4[C@@]5(C)CC[C@H](OC6O[C@H](CO)[C@@H](O)[C@H](O[C@@H]7O[C@H](CO)[C@@H](O)[C@H](O)[C@H]7O)[C@H]6O)C(C)(C)C5CC[C@]43C)[C@@H]2C1 (stereo partly specified) -0.209
COc1ccc(S(=O)(=O)N(C)C[C@H]2Oc3c(NC(=O)NC4CCCCC4)cccc3C(=O)N([C@@H](C)CO)C[C@@H]2C)cc1 -0.0504
COc1ccc(NC(=O)N(C)C[C@@H]2Oc3ccc(NS(=O)(=O)c4ccc(OC)cc4)cc3CC(=O)N([C@H](C)CO)C[C@H]2C)cc1 -0.353
Cc1ccc(/C=N/NC(=O)CCCCCCC(=O)O)o1 -0.127
C[C@@H]1CN([C@H](C)CO)C(=O)c2cc(NC(=O)Cc3ccccc3)ccc2O[C@@H]1CN(C)CC1CCCCC1 -0.0442
C[C@H](CO)N1C[C@H](C)[C@H](CN(C)S(=O)(=O)c2ccccc2)Oc2c(NC(=O)CCCCCC(=O)Nc3ccccc3N)cccc2C1=O 0.187
CCOC(=O)c1cc(=O)c2ccc(OCc3ccccc3)cc2o1 0.522
C=CC(C)(O)CCC1(C)C2=C(C(OC(C)=O)C(OC(C)=O)C1C)C(C)(C)CCC2 (stereo unspecified) -0.399
Cc1cc(C(=O)Nc2cccc3c2O[C@@H](CN(C)Cc2ccc(C(=O)O)cc2)[C@H](C)CN([C@@H](C)CO)C3=O)n(C)n1 -0.416
CC(C)(C)c1ccc(-c2[nH]nc(NC(=O)c3ccccc3Cl)c2Br)cc1 0.0133
COc1ccc(S(=O)(=O)N(C)C[C@H]2Oc3ccc(NC(=O)Nc4c(C)noc4C)cc3CC(=O)N([C@@H](C)CO)C[C@H]2C)cc1 -0.281
C[C@H](CO)N1C[C@H](C)[C@H](CN(C)C(=O)NC2CCCCC2)Oc2c(NC(=O)c3nc4ccccc4s3)cccc2C1=O 0.116
C[C@H]1CN([C@@H](C)CO)C(=O)c2cc(NC(=O)NC3CCCCC3)ccc2O[C@@H]1CN(C)S(=O)(=O)c1cccs1 0.092
C[C@H]1CN([C@@H](C)CO)C(=O)c2cccc(NS(=O)(=O)c3ccc(Cl)cc3)c2O[C@H]1CN(C)Cc1ccc2c(c1)OCO2 0.321
C[C@@H]1CN([C@H](C)CO)C(=O)c2cccc(NC(=O)Nc3ccc4c(c3)OCO4)c2O[C@@H]1CN(C)Cc1ccccc1 -0.407
Cc1ccc(S(=O)(=O)Nc2ccc3c(c2)C(=O)N([C@H](C)CO)C[C@H](C)[C@H](CN(C)S(=O)(=O)c2ccc(F)cc2)O3)cc1 0.151
COc1ccc(S(=O)(=O)N(C)C[C@@H]2Oc3ccc(NC(=O)CCC(F)(F)F)cc3C(=O)N([C@@H](C)CO)C[C@@H]2C)cc1 -0.166
C[C@@H]1CN([C@@H](C)CO)C(=O)CCCn2cc(nn2)CO[C@H]1CN(C)Cc1ccc(C(=O)O)cc1 0.212
O=C(NO)c1ccc(C(=O)N/N=C/c2ccc(Br)cc2)cc1 -0.432
C[C@@H]1CN([C@H](C)CO)C(=O)CCCn2cc(nn2)CO[C@@H]1CN(C)Cc1ccccc1C(=O)O -0.246
COc1ccc(NC(=O)Nc2ccc3c(c2)CC(=O)N([C@@H](C)CO)C[C@@H](C)[C@@H](CN(C)Cc2ccc(Cl)c(Cl)c2)O3)cc1 0.191
Cc1noc(C)c1S(=O)(=O)N(C)C[C@H]1OCc2cn(nn2)CCCC(=O)N([C@H](C)CO)C[C@H]1C 0.0461
COc1ccc(S(=O)(=O)Nc2ccc3c(c2)CC(=O)N([C@H](C)CO)C[C@@H](C)[C@@H](CN(C)S(=O)(=O)c2ccc(F)cc2)O3)cc1 0.215
C[C@H](CO)N1C[C@H](C)[C@H](CN(C)C(=O)Nc2ccc(C(F)(F)F)cc2)Oc2ccc(N(C)C)cc2CC1=O 0.00881
C[C@H](CO)N1C[C@H](C)[C@H](CN(C)CC2CCCCC2)Oc2ccc(NC(=O)CCCCCC(=O)Nc3ccccc3N)cc2CC1=O -0.217
C[C@H]1CN([C@@H](C)CO)C(=O)Cc2cc(N(C)C)ccc2O[C@@H]1CN(C)Cc1ccc(-c2ccccc2)cc1 0.0659
CNC[C@@H]1Oc2ncc(-c3ccc(F)cc3)cc2C(=O)N([C@H](C)CO)C[C@@H]1C -0.148
Cc1ccc(S(=O)(=O)N(C)C[C@@H]2Oc3ccc(NC(=O)NC4CCCCC4)cc3C(=O)N([C@@H](C)CO)C[C@H]2C)cc1 0.362
COC(=O)[C@@]1(CCS(=O)(=O)c2ccccc2)N=C(c2ccc(OCCCO)cc2)O[C@H]1c1ccccc1N=[N+]=[N-] -0.253
[N-]=[N+]=Nc1ccccc1C[C@@]1(C(=O)NCc2ccccc2)N=C(c2ccc(OCCCO)cc2)O[C@@H]1c1ccccc1 -0.629
C[C@H](CO)N1C[C@H](C)[C@H](CN(C)S(=O)(=O)c2cccc(F)c2)OCc2cnnn2CCCC1=O 0.303
CC(C)CSc1nnc(CSCc2nc(-c3ccc(Cl)cc3)cs2)n1C 0.176
C[C@@H]1CN([C@@H](C)CO)C(=O)Cc2cc(NC(=O)C3CCCCC3)ccc2O[C@@H]1CN(C)Cc1ccc(-c2ccccc2)cc1 -0.443
C[C@@H]1CN([C@H](C)CO)C(=O)CCCn2nncc2CO[C@@H]1CN(C)C(=O)OCc1ccccc1 0.0587
COc1ccc(NC(=O)N(C)C[C@H]2Oc3ccc(NC(=O)Nc4ccc5c(c4)OCO5)cc3C(=O)N([C@H](C)CO)C[C@H]2C)cc1 0.191
C[C@@H]1CN([C@@H](C)CO)C(=O)c2cc(NC(=O)Cc3ccccc3)ccc2O[C@@H]1CN(C)S(=O)(=O)c1ccccc1 0.109
C[C@@H]1CCCCO[C@H](CN(C)C(=O)c2ccccc2)[C@@H](C)CN([C@H](C)CO)C(=O)c2cc(NC(=O)Nc3cccc4ccccc34)ccc2O1 -0.0616
